# Where a name gives a salt, the structure may show the parent alone.
# System: Danio rerio larvae (5 dpf)
# Assay: excitability (activity period 17 minus period 16, 1-s interval sound) minus DMSO control (percentage points); higher = more acoustic excitability than DMSO larvae
# Settings: 10 µM; exposure time: 3 h pre-incubation + 3 h imaging
# Protocol: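 Wild-type 5 dpf zebrafish larvae (n=48 per drug, 96-well plates, 28.5 °C) were exposed to Tocris FDA-approved library compounds at 10 µM (0.1% DMSO) for 3 h before and 3 h during imaging. Images were taken every 6 s during visual (moving coloured lines) and acoustic stimuli, and larvae were tracked with the DeepLabCut-based Z-LaP Tracker. Each behavioural measure is the treated-group mean minus the DMSO vehicle control mean (n=844), in percentage points. This mapping covers compounds with 4-character plate codes.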
row,SMILES,excitability
1,COc1cc(Nc2c(C#N)cnc3cc(OCCCN4CCN(C)CC4)c(OC)cc23)c(Cl)cc1Cl [Bosutinib],7.41
2,CC(C)C(=O)OCC(=O)[C@@]12O[C@H](C3CCCCC3)O[C@@H]1C[C@H]1[C@@H]3CCC4=CC(=O)C=C[C@]4(C)[C@H]3[C@@H](O)C[C@@]12C [Ciclesonide],6.47
3,Cc1ccc(N(CC2=NCCN2)c2cccc(O)c2)cc1 [Phentolamine Mesylate],15.6
4,CCCN(CCc1cccs1)[C@H]1CCc2c(O)cccc2C1 [Rotigotine hydrochloride],13.6
5,CCOC(=O)[C@H](CCc1ccccc1)N[C@@H](C)C(=O)N1[C@H](C(=O)O)C[C@@H]2CCC[C@@H]21 [Ramipril],6.38
6,Cn1nnc2c(C(N)=O)ncn2c1=O [Temozolomide],0.618
7,Cc1c(-c2ccc(O)cc2)n(Cc2ccc(OCCN3CCCCCC3)cc2)c2ccc(O)cc12 [Bazedoxifene acetate],15.4
8,COC(c1ccccc1)(c1ccccc1)[C@H](Oc1nc(C)cc(C)n1)C(=O)O [Ambrisentan],-1.02
9,CC(C)c1nc(CN(C)C(=O)N[C@H](C(=O)N[C@@H](Cc2ccccc2)C[C@H](O)[C@H](Cc2ccccc2)NC(=O)OCc2cncs2)C(C)C)cs1 [Ritonavir],8.43
10,CCCCC1=NC2(CCCC2)C(=O)N1Cc1ccc(-c2ccccc2-c2nnn[nH]2)cc1 [Irbesartan],-0.258
11,Cc1ccccc1C(=O)Nc1ccc(C(=O)N2CCCC(O)c3cc(Cl)ccc32)c(C)c1 (stereo not given) [Tolvaptan],8.2
12,CC(c1cc2ccccc2s1)N(O)C(N)=O (stereo not given) [Zileuton],6.27
13,CC(C)c1nc(N(C)S(C)(=O)=O)nc(-c2ccc(F)cc2)c1/C=C/[C@@H](O)C[C@@H](O)CC(=O)O [Rosuvastatin calcium],-2.24
14,Nc1ncn([C@@H]2O[C@H](CO)[C@@H](O)[C@H]2O)c(=O)n1 [5-Azacytidine],-2.47
15,CCOc1nc2cccc(C(=O)O)c2n1Cc1ccc(-c2ccccc2-c2nnn[nH]2)cc1 [Candesartan],-3.55
16,Nc1cc(N2CCCCC2)nc(N)[n+]1[O-] [Minoxidil],0.502
17,CNC(=O)c1ccccc1Sc1ccc2c(/C=C/c3ccccn3)n[nH]c2c1 [Axitinib],1.48
18,CC(CCc1ccc(O)cc1)NCCc1ccc(O)c(O)c1 (stereo not given) [Dobutamine hydrochloride],9.03
19,CC/C(=C(\c1ccccc1)c1ccc(OCCN(C)C)cc1)c1ccccc1 [Tamoxifen citrate],4.81
20,CCCCCCCCc1ccc(CCC(N)(CO)CO)cc1,14.6

row,SMILES,excitability
1,CC(C)(C#N)c1cc(Cn2cncn2)cc(C(C)(C)C#N)c1 [Anastrozole],3.43
2,CN(C)CC/C=C1/c2ccccc2COc2ccc(CC(=O)O)cc21 [Olopatadine hydrochloride],5.43
3,C#C[C@]1(O)CC[C@H]2[C@@H]3CCC4=CC(=O)CC[C@@H]4[C@H]3CC[C@@]21CC [Levonorgestrel],3.64
4,CN(C)CCc1c[nH]c2ccc(Cn3cncn3)cc12 [Rizatriptan benzoate],-0.877
5,Clc1ccccc1C(c1ccccc1)(c1ccccc1)n1ccnc1 [Clotrimazole],11.3
6,Cn1cnc([N+](=O)[O-])c1Sc1ncnc2[nH]cnc12 [Azathioprine],0.781
7,N[C@@H]1[C@H]2CN(c3nc4c(cc3F)c(=O)c(C(=O)O)cn4-c3ccc(F)cc3F)C[C@@H]12 [Trovafloxacin mesylate],12.2
8,CCCCc1nc(Cl)c(CO)n1Cc1ccc(-c2ccccc2-c2nnn[nH]2)cc1 [Losartan potassium],6.79
9,CCC(C)(C)C(=O)O[C@H]1C[C@@H](C)C=C2C=C[C@H](C)[C@H](CC[C@@H]3C[C@@H](O)CC(=O)O3)[C@H]21 [Simvastatin],10.2
10,O=C(Nc1c(Cl)cncc1Cl)c1ccc(OC(F)F)c(OCC2CC2)c1 [Roflumilast],13.4
11,C[C@]12CC[C@@H]3c4ccc(O)cc4C[C@@H](CCCCCCCCC[S+]([O-])CCCC(F)(F)C(F)(F)F)[C@H]3[C@@H]1CC[C@@H]2O (stereo not given in full),3.06
12,Brc1c(NC2=NCCN2)ccc2nccnc12,6.71
13,NC(=O)N1c2ccccc2C=Cc2ccccc21 [Carbamazepine],1.07
14,CC(C)c1ccc2oc3nc(N)c(C(=O)O)cc3c(=O)c2c1 [Amlexanox],5.26
15,CC(C)C(=O)Nc1ccc([N+](=O)[O-])c(C(F)(F)F)c1 [Flutamide],-5.48
16,CC(C)n1c(/C=C/C(O)CC(O)CC(=O)O)c(-c2ccc(F)cc2)c2ccccc21 (stereo not given) [Fluvastatin sodium],3.75
17,O=C(c1ccc(OCCN2CCCCC2)cc1)c1c(-c2ccc(O)cc2)sc2cc(O)ccc12 [Raloxifene hydrochloride],9.77
18,CCCCCOC(=O)Nc1nc(=O)n([C@@H]2O[C@H](C)[C@@H](O)[C@H]2O)cc1F [Capecitabine],6.07
19,O=c1[nH]c(=O)n([C@H]2C[C@H](O)[C@@H](CO)O2)cc1C(F)(F)F [Trifluorothymidine],4.38
20,CN1CCN2c3ncccc3Cc3ccccc3C2C1 (stereo not given) [Mirtazapine],4.38
